A selection: hits, their analogues and other compounds. The true share with any hit is near 3.5%.
TEAD-YAP inh: TEAD-YAP interaction inhibition; HEK-TIYL cells, TEAD-Gal4/YAP UAS-luciferase luminescence; inhibition, % at 9.12 µM; 640,000 tested, 1.4% active; AID 1259422; in the data active = inhibition above about 32%;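 note: 0% = median of test compound wells and 100% = reference inhibitor wells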
FBW7 activator: human FBW7 E3 ligase activation, primary screen. AlphaScreen FBW7–phospho-cyclin E peptide binding, activator screen. Q969H0. normalized activity (activation), % at 26.1 µM. 650,000 tested, 0.13% active; in the data active = normalized activity above about 1.9%;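 note: purified mutant Fbw7 with reduced substrate affinity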
MITF inh: human MITF inhibition, primary screen. AlphaScreen MITF homodimerization, bead proximity signal. inhibition, % at 2.6 µM. O75030. 650,000 tested, 0.91% active. AID 1259374; in the data active = inhibition above about 50%;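 note: 0% = vehicle wells with protein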
GPR151 activ: activators of human GPR151; activation, % at 11.2 µM; 650,000 tested, 1% active; Q8TDV0; PathHunter beta-arrestin GPR151 cells, luminescence; in the data active = activation above about 4.9%;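 note: 0% = median of compound wells and 100% = cells with positive control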
Target sequence (Q8TDV0 whole entry, looked up): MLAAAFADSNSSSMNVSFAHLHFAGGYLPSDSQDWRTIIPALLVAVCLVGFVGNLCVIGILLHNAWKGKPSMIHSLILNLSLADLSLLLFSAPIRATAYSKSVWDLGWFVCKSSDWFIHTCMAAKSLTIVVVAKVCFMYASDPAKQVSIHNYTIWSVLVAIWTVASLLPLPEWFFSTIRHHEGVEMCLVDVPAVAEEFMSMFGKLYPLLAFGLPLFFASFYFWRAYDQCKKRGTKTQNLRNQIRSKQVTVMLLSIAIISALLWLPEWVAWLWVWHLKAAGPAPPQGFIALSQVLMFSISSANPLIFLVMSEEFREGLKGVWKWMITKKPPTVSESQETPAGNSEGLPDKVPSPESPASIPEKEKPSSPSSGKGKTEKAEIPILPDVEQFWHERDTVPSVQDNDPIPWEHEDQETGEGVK
Starred values were filed as active, the others as inactive; ! = repeats disagree.

SMILES | TEAD-YAP inh | FBW7 activator | MITF inh | GPR151 activ
COc1cccc(CC(=O)NCCCNc2nc3cc4c(cc3cc2C#N)OCO4)c1 | 61* | 1 | 2 | -2
CCOc1ccc(NC(=O)c2ccc(F)c(S(=O)(=O)NCc3ccccc3)c2)cc1 | 37* | 0 | 7 | 0
CC(=O)c1ccc(S(=O)(=O)N(C)CC(=O)/C=C2/N(C)c3ccccc3C2(C)C)cc1 | 38* | 0 | 4 | 1
Cc1ccc2oc(Cc3ccccc3)nc2c1 | 47* | 0 | 20 | -2
CN(C)S(=O)(=O)N1CCC(Oc2cccc(C(=O)NC3CCCCC3)c2)CC1 | 43* | 0 | -1 | 1
O=C(c1cc(-c2cccc(O)c2)on1)N1CCCCC1 | 67* | 0 | 16 | -3
O=C(NCc1ccccc1)c1nn2c(c1Cl)NC(c1cccs1)CC2C(F)(F)F (stereo unspecified) | 3 | 0 | 10 | 0
CCN(CC)C(=O)CSc1nc2n[nH]c(C)c2c(=N)n1-c1ccc(Oc2ccccc2)cc1 | 42* | 0 | 10 | 1
O=C1CCCN1CCCNc1nc2ncnc(Nc3ccccc3)c2[nH]1 | -4 | 0 | -10 | -2
COc1cc(OC)cc(-c2cc3nc(C)c(CCC(=O)O)c(C)n3n2)c1 | 56* | 0 | 5 | 1
Oc1ccc2nc(-c3ccccc3)oc2c1 | 70* | 1 | 5 | -6
Cc1ccc(Nc2c(-c3ccccc3)c(=O)c2=O)cc1F | 35* | 0 | 10 | -2
COc1cc(CNc2ccc3c(c2)ncn3C)cc(OC)c1OC | 63* | 0 | -6 | -1
Cc1cc(Cl)c(OCCCN2CCOCC2)c(Br)c1 | -7 | 0 | 28 | -1
COc1ccc(-c2cn(-c3ccccc3)c3[n+]2CCS3)cc1 | 32* | 0 | 9 | 0
Cc1ccc(N2CC(C(=O)Nc3nccs3)CC2=O)cc1C (stereo unspecified) | 44* | 0 | 4 | -1
CC1C(=O)NN=C1C(=O)N/N=C/c1cccs1 (stereo unspecified) | 32* | 0 | 5 | -3
COc1cc(Nc2nccn3c(-c4ccc5ccccc5c4)cnc23)cc(OC)c1OC | 54* | 0 | -9 | 2
Cc1ccc(S(=O)(=O)n2nc(C(F)(F)F)c3cnccc32)cc1 | 4 | 0 | -12 | -1
Cc1cc(C(=O)CN2C(=O)C3CC=CCC3C2=O)c(C)n1CC1CCCO1 (stereo unspecified) | 36* | 0 | -2 | 1
O=c1c(-c2ccc3c(c2)OCCCO3)coc2cc(O)ccc12 | 75* | 0 | -1 | -3
Oc1cccc(-c2cnn3c(NCc4cccs4)ccnc23)c1 | 99* | 0 | 3 | -2
COc1ccc(-c2coc3cc(O)cc(O)c3c2=O)cc1 | 37*! | 0 | -5 | 0
CCCN(CCC)c1nc(N)ncc1[N+](=O)[O-] | 59* | 0 | 5 | -1
NC(=O)Cn1c(=O)n(CCc2c[nH]c3ccccc23)c(=O)c2cccnc21 | 7 | 0 | 14 | 0
SMILES | TEAD-YAP inh | FBW7 activator | MITF inh | GPR151 activ
CC1=C(C(=O)N(C)C)C(c2ccccc2C(F)(F)F)NC(=O)N1 (stereo unspecified) | 5 | 0 | -6 | 1
Cc1ccccc1-n1c(C)nc2sc3c(c2c1=O)CCC3 | 7 | 0 | 6 | -1
COc1cccc2c1OC1(C)CC2NC(=O)N1c1ccc(C)c(Cl)c1 (stereo unspecified) | 4 | 2 | -14 | -1
COc1ccc(C(=O)N2CCN3C(=O)[C@H](Cc4ccc(Cl)cc4)NC(=O)[C@H]3C2)cc1 | -2 | 0 | -14 | -1
O=C(O)C1C2C=CC(C2)C1C(=O)Nc1ccc(F)c([N+](=O)[O-])c1 (stereo unspecified) | -4 | 0 | -19 | 1
O=C(Nc1ccc(Cl)cc1Cl)c1cc2nc(-c3cccs3)cc(C(F)(F)F)n2n1 | -7 | 0 | 12 | -2
Cc1ccc(-c2cccc3cnc(Nc4cccc(C(=O)N5CCCC5)c4)nc23)cn1 | 25 | 0 | 18 | 2
Cc1cnc(C)c(-c2cccc3c2OC(CNC(=O)c2coc4c2C(=O)CCC4)C3)n1 (stereo unspecified) | -17 | 0 | 12 | -1
O[N+]1=CC=CCC1=S.On1ccccc1=S.[Zn] | 100* | 0 | -113 | 2
Clc1ccc(OCCOCCn2ccnc2)cc1Cl | -8 | 0 | 43 | 0
c1cc(-n2cnc3c(NC4CC4)nc(N4CCOCC4)nc32)cs1 | 56* | 0 | -1 | -1
CC[n+]1c(/C=C2\Sc3cc(C)ccc3N2CCO)ccc2ccccc21 | 64* | 0 | 25 | 1
